Results taken from PubChem BioAssay AID1347156 (National Center for Advancing Translational Sciences (NCATS), 2019).
Results filed as inconclusive are left out. The source made the active and inactive calls. Calls come from the whole dose curve; as a rule, active = well fitted cell-killing curve with a large enough effect; inconclusive = small, poorly fitted or top-dose-only effect; inactive = flat fitted curve, though single readings scatter.

Experiment: DAPI mCherry counterscreen qHTS for Zika virus inhibitors; note: nearly all actives have a fitted effect of over 55% in size
Settings: Vero cells, DAPI nuclear count cytotoxicity, imaging 48-72 h, infected with Zika reporter virus, MOI 1; series mostly up to 32.6 µM
Description: Assay Submitters (PI): Avindra Nath, Ph.D., National Institute of Neurological Disorders and Stroke (NINDS), Bethesda, MD Radhakrishnan Padmanabhan, Ph.D., Georgetown University (GU), Washington D.C. Zika Virus causes congenital defects, including microcephaly and is associated with Guillain-Barre syndrome, eningoencephalitis and myelitis in infected adult. […] Using a target-based approach, we hope to establish a screening paradigm to uncover novel, cell-active NS2B-NS3 protease (Zika Virus) specific inhibitors from NCATS' collection of small molecules using qHTS. […] Four assay panel was created to identify potential Zika Virus inhibitors. Namely, (1) GU unlinked NS2B-NS3 AMC tagged protease qHTS, (2) GU unlinked NS2B-NS3 Rhodamine tagged protease qHTS, (3) NINDS linked NS2B-NS3 AMC tagged protease qHTS, (4) NINDS linked NS2B-NS3 Rhodamine tagged protease qHTS. Active compounds were re-acquired and re-screened to confirm inhibition. Inhibitors were further screened against various confirmatory and counterscreens in dose response format. […] A DAPI (mCherry counterscreen) which determine Vero cell cytotoxicity was used to exclude false positive compounds. […] Early Translation Branch (ETB) National Center for Advancing Translational Sciences (NCATS), Rockville, MD National Institute of Health (NIH), Bethesda, Maryland
384 well ZIKV-mCherry & mCherry DAPI counterscreen: We have developed a new orthogonal imaging assay in 384-well plate format, which uses recombinant virus ZIKV-mCherry in Vero cells. Briefly, 30 microL of Vero cells derived from a green monkey cell line, were dispensed by Multidrop Dispenser into a clear solid bottom black 384 well plate (ultracarrier, Perkin Elmer LifeSciences) at a concentration of 5,000 cells per well. The plate was incubated overnight in a CO2 incubator at 37 degrees C. Compounds were delivered as a 126 nL DMSO solution by Kalypsys pintool transfer. Following compound transfer, 10 microL of ZIKV-mCherry was added at an MOI of 1 and incubated in a CO2 incubator for 48-72 hrs at 37 degrees C. After sufficient incubation of infected cells in test plates, 8 microL of 32% PFA was dispensed into assay plates to fix cells and incubated for 20 min at room temperature. Plates were washed 3 times with PBS using BioTek EL406 microplate washer/dispenser. After washing, 30 microL of PBS with 0.01% TX-100 containing Hoechst dye was dispensed into the each well of the plates for nuclear staining. 384-well plates were imaged on an automated, widefield high content imager (INCell 2200, GE Healthcare) using a 10x/0.45 NA lens and standard DAPI (nuclear stain) and mCherry (cy5) excitation and emission filters. The TIFFs were quantitated using the canned Multi Target Analysis protocol (GE Investigator Workstation software v3.7.2). Briefly, nuclei from the DAPI channel were identified using top hat segmentation and a sensitivity setting of 96 and minimum size area of 35 microm2. A recombinant Zika viral infection was monitored in the Cy5 channel (cells) using a 2 microm collar dilation from the nuclear bitmap. mCherry objects with an average nuclear RFU intensity above 450 (3 stdev above mean negative control wells) were considered "mcherry positive" and data was analyzed by percent infection rate.
Potency is the fitted concentration of half-maximal effect.

Structure (SMILES) | Potency
Cc1cc(-c2ccc(N=Nc3c(S(=O)(=O)O)cc4cc(S(=O)(=O)O)cc(N)c4c3O)c(C)c2)ccc1N=Nc1c(S(=O)(=O)O)cc2cc(S(=O)(=O)O)cc(N)c2c1O | inactive
N#CC(C#N)=C(N)/C(C#N)=C/c1cc(O)c(O)c(O)c1 | inactive
O=C(O)c1cc(O)c2cccc(O)c2c1O[C@@H]1O[C@H](CO)[C@@H](O)[C@H](O)[C@H]1O | inactive
CCCCc1nn2c(=O)cc(COC(=O)c3ccc(NC(=O)c4ccccc4Cl)cc3)nc2s1 | 22.4 µM (active)
O=C(O)CSc1nc2ccc(NC(=O)COc3ccc(Cl)cc3)cc2s1 | inactive
Cc1cccc(C)c1-n1c(SCC(=O)Nc2ccc(C(=O)O)cc2)nnc1-c1cccc([S+](=O)([O-])N2CCCC2)c1 | inactive
Cc1ccc(NC(=O)c2ccc3c(O)c(S(=O)(=O)c4ccc(Cl)cc4)c(=O)[nH]c3c2)cc1 | inactive
O=C(O)c1ccccc1-c1c2cc(I)c(=O)c(I)c-2oc2c(I)c(O)c(I)cc12 | inactive
Cc1ccc(NC(=O)c2ccc3c(O)c(S(=O)(=O)c4ccccc4)c(=O)[nH]c3c2)cc1Cl | inactive
Cc1nn2c(=O)cc(COC(=O)c3ccc(NC(=O)c4ccc(C(C)(C)C)cc4)cc3)nc2s1 | 28.2 µM (active)
CC(=O)C(N=Nc1ccc(S(=O)(=O)Nc2ccccn2)cc1)C(=O)Nc1ccc(Cl)cc1 (stereo not given) | inactive
CCCCCCCC/C=C\CCCCCCCC(=O)NCCc1ccc(O)c(O)c1 | 8.91 µM (active)
Cc1cc(OCCCc2c(C(=O)O)n(Cc3cccnc3)c3c(-c4c(COc5ccc(N6CCN([S+](C)(=O)[O-])CC6)cc5)nn(C)c4C)cccc23)cc(C)c1Cl | 14.1 µM (active)
CC(C)=CCOc1ccc(/C=C/C(=O)c2ccc(OCC=C(C)C)cc2OCC(=O)O)cc1 | 25.1 µM (active)
CCc1oc2ccccc2c1C(=O)c1cc(Br)c(O)c(Br)c1 | 11.2 µM (active)
CCOc1ccc(-c2cc(NC(=O)c3c(F)cccc3F)c(C(=O)O)s2)cc1 | 5.01 µM (active)
C/C(=C\CC/C(C)=C/CC[C@]1(C)CCc2cc(O)cc(C)c2O1)CC/C=C(\C)C(=O)O | 14.1 µM (active)
O=C(NCc1ccccc1Cl)c1ccc2c(O)c(S(=O)(=O)c3ccccc3)c(=O)[nH]c2c1 | inactive
Cc1c(C)n(Cc2ccc(-c3ccccc3C(=O)O)cc2)c2ccc(C(=O)N[C@@H](C)c3ccc([N+](=O)[O-])cc3)cc12 | 35.5 µM (active)
CCOc1nc2cccc(C(=O)OC(C)OC(=O)OC3CCCCC3)c2n1Cc1ccc(-c2ccccc2-c2nn[nH]n2)cc1 (stereo not given) | 15.8 µM (active)

Structure (SMILES) | Potency
CCOc1ccc(-c2ccc(Cn3c(CC(C)(C)C(=O)O)c(SC(C)(C)C)c4cc(OCc5ccc(C)cn5)ccc43)cc2)cn1 | 17.8 µM (active)
O=C(O)c1ccccc1Nc1cccc(OCc2ccc3ccccc3n2)c1 | 31.6 µM (active)
CC(C)(C)c1ccc(S(=O)(=O)Nc2ccc(O)c(Sc3nc4ccccc4s3)c2)cc1 | 14.1 µM (active)
CCOC(=O)c1cccc(NC(=O)CSc2ncc3c(n2)-c2ccc(Cl)cc2N(Cc2ccccc2)S3(=O)=O)c1 | inactive
O=c1cc(-c2ccccc2)oc2cc(O)c(O)c(O)c12 | inactive
CC(C)C[C@H](C(=O)O)c1cc(-c2ccc(C(F)(F)F)cc2)cc(-c2ccc(C(F)(F)F)cc2)c1 | 11.2 µM (active)
CC(C)c1ccc2c(c1)c(SC(C)(C)C)c(CC(C)(C)C(=O)O)n2Cc1ccc(Cl)cc1 | 11.2 µM (active)
O=C(Nc1ccc(-c2ccc(Cl)c(Cl)c2)cc1)C1=C(O)c2ccccc2S(=O)(=O)N1 | 8.91 µM (active)
Cc1ccc([C@@H]2CC=C(C(=O)O)[C@H](c3ccc(C(C)(C)C)cc3)N2S(=O)(=O)c2ccc(C)cc2)cc1 | 31.6 µM (active)
Cc1ccc(-c2nnc(Nc3ccc(S(N)(=O)=O)cc3)c3ccccc23)cc1S(=O)(=O)N1CCOCC1 | inactive
Cc1nc(N=Nc2cc(S(=O)(=O)O)c3cc([N+](=O)[O-])cc(S(=O)(=O)O)c3c2)c(COP(=O)(O)O)c(C=O)c1O | inactive
CCOC(=O)c1ccc(N2C(=O)c3n[nH]c(-c4cccs4)c3C2c2ccc(Cl)cc2Cl)cc1 (stereo not given) | 11.2 µM (active)
O=C(Nc1cccc(C(=O)OCc2cc(=O)n3nc(C4CC4)sc3n2)c1)c1ccc(F)cc1 | inactive
CCOC(=O)c1ccc(N2C(=O)c3n[nH]c(-c4cccs4)c3C2c2ccc(C(C)(C)C)cc2)cc1 (stereo not given) | 10 µM (active)
COc1cc(C2Nc3ccccc3-c3nnc(SCc4ccc(Cl)cc4)nc3O2)ccc1OCC(=O)O (stereo not given) | inactive
COc1cc2c(c(O)c1OC/C=C(\C)CC/C=C(/C)CCC=C(C)C)CN(C(CCC(=O)O)C(=O)O)C2=O (stereo not given) | 7.94 µM (active)
O=c1oc2ccccc2cc1-c1nnc(Nc2ccc(Cl)cc2Cl)s1 | inactive
O=C(Nc1ccc(S(=O)(=O)Nc2nccs2)cc1)C(c1ccccc1)c1ccccc1 | inactive
CC(C)c1cccc2c(-c3ccccc3)cc(-c3ccc(-c4ccc(C(=O)O)cc4)[nH]3)nc12 | 25.1 µM (active)
COc1ccc(C(=O)Nc2ccc(C(=O)OCc3cc(=O)n4nc(C(C)C)sc4n3)cc2)cc1 | inactive
